Experiment [1] is described as follows: BSK_hDFCGF_SRB: Viability Assessment in the BioMAP Diversity Plus: hDFCGF Assay (AID 2283061).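 Note: cells exposed to compound for 24 h before the read.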 To be noted: primary human foreskin fibroblasts. A digest of the protocol:
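Human foreskin primary fibroblasts were treated with compound and assessed 24 h after dosing. Total protein was measured by sulforhodamine B staining (0.1% SRB after 10% TCA fixation, 560 nm read) as a cytotoxicity marker, with bidirectional fitting against DMSO baseline.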

Read-out in experiment [2]: TIMP metallopeptidase inhibitor 1 (TIMP1), TIMP1 (gene 7076)
Put plainly: BSK_hDFCGF_TIMP1: BioMAP Diversity Plus: hDFCGF Assay for TIMP metallopeptidase inhibitor 1 (TIMP1) Biomarker Activity (AID 2283062). The note with it: primary human foreskin fibroblasts; actives raise or lower the signal. A digest of the protocol: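 Primary human foreskin fibroblasts in the hDFCGF system were dosed with compound for 24 h, then TIMP-1 was measured by ELISA. Activity was fitted bidirectionally relative to DMSO control; parallel SRB staining assessed cytotoxicity.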

Read-out in experiment [3]: Monokine induced gamma interferon (MIG), CXCL9 (gene 4283)
Put plainly: BSK_hDFCGF_MIG: BioMAP Diversity Plus: hDFCGF Assay for Monokine induced gamma interferon (MIG) Biomarker Activity (AID 2283063). The note with it: primary human foreskin fibroblasts; actives raise or lower the signal. An outline of the steps: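 ELISA read-out of MIG from primary human dermal fibroblasts 24 h post-dosing. Gain or loss of signal fitted bidirectionally, DMSO as baseline.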

Read-out in experiment [4]: Matrix Metallopeptidase 1 (MMP1), MMP1 (gene 4312)
Put plainly: BSK_hDFCGF_MMP1: BioMAP Diversity Plus: hDFCGF Assay for Matrix Metallopeptidase 1 (MMP1) Biomarker Activity (AID 2283064). To be noted: primary human foreskin fibroblasts; actives raise or lower the signal. A digest of the protocol: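 hDFCGF primary fibroblasts (human foreskin); chemical added; 24 h; MMP1 by ELISA; bidirectional fit vs DMSO.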

Read-out in experiment [5]: Vascular cell adhesion molecule 1 (VCAM1), VCAM1 (gene 7412)
In words: BSK_hDFCGF_VCAM1: BioMAP Diversity Plus: hDFCGF Assay for Vascular cell adhesion molecule 1 (VCAM1) Biomarker Activity (AID 2283065).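 For AC50: VCAM-1 protein level quantified by ELISA after 24 h chemical exposure.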 To be noted: primary human foreskin fibroblasts; actives raise or lower the signal. An outline of the steps: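 Primary human foreskin fibroblasts (hDFCGF system) were dosed with chemical and VCAM-1 was measured by ELISA 24 h later. Bidirectional curve fitting used DMSO as negative control and activity baseline.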

Read-out in experiment [6]: Plasminogen activator inhibitor-1 (PAI1), SERPINE1 (gene 5054)
In words: BSK_hDFCGF_PAI1: BioMAP Diversity Plus: hDFCGF Assay for Plasminogen activator inhibitor-1 (PAI1) Biomarker Activity (AID 2283066). To be noted: primary human foreskin fibroblasts; actives raise or lower the signal. A digest of the protocol:
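Primary dermal fibroblasts (human foreskin), hDFCGF system; compound 24 h; PAI-1 by ELISA; bidirectional fit vs DMSO control.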

Read-out in experiment [7]: Intercellular Adhesion Molecule 1 (ICAM1), ICAM1 (gene 3383)
Put plainly: BSK_KF3CT_ICAM1: BioMAP Diversity Plus: KF3CT Assay for Intercellular Adhesion Molecule 1 (ICAM1) Biomarker Activity (AID 2283067). To be noted: primary human keratinocytes with fibroblasts; actives raise or lower the signal. A digest of the protocol:
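Human keratinocyte plus foreskin fibroblast primary co-culture was exposed to chemical for 24 h. ICAM-1 was then quantified by ELISA, and the data were fit bidirectionally against DMSO as the negative control and baseline.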

Read-out in experiment [8]: Interferon-gamma inducible Protein 10 (IP10), CXCL10 (gene 3627)
Put plainly: BSK_KF3CT_IP10: BioMAP Diversity Plus: KF3CT Assay for Interferon-gamma inducible Protein 10 (IP10) Biomarker Activity (AID 2283068). To be noted: primary human keratinocytes with fibroblasts; actives raise or lower the signal. A digest of the protocol: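 Human keratinocyte plus foreskin fibroblast primary co-culture exposed to test chemical for 24 h; IP-10 measured by ELISA. Concentration-response fitted bidirectionally against DMSO control as baseline.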

The nature of experiment [9]: BSK_KF3CT_SRB: Viability Assessment in the BioMAP Diversity Plus: KF3CT Assay (AID 2283069).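 Note: fitted for both signal gain and loss against DMSO baseline.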 To be noted: primary human keratinocytes with fibroblasts. An outline of the steps:
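Keratinocytes co-cultured with foreskin fibroblasts (human primary); chemical added, 24 h; fix 10% TCA, stain 0.1% SRB, A560. Bidirectional fit vs DMSO.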

Read-out in experiment [10]: Interleukin-1 alpha (IL1a), IL1A (gene 3552)
Put plainly: BSK_KF3CT_IL1a: BioMAP Diversity Plus: KF3CT Assay for Interleukin-1 alpha (IL1a) Biomarker Activity (AID 2283070). The note with it: primary human keratinocytes with fibroblasts; actives raise or lower the signal. A digest of the protocol:
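Chemicals were dosed onto co-cultured human keratinocytes and foreskin fibroblasts, IL-1a was quantified by ELISA at 24 h, and activity was fitted in both directions relative to DMSO controls.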

Read-out in experiment [11]: TIMP metallopeptidase inhibitor 2 (TIMP2), TIMP2 (gene 7077)
Put plainly: BSK_KF3CT_TIMP2: BioMAP Diversity Plus: KF3CT Assay for TIMP metallopeptidase inhibitor 2 (TIMP2) Biomarker Activity (AID 2283071). To be noted: primary human keratinocytes with fibroblasts; actives raise or lower the signal. An outline of the steps:
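Cells: human keratinocytes co-cultured with foreskin fibroblasts. Treat with chemical, 24 h. Measure TIMP-2 by ELISA; fit curves bidirectionally vs DMSO baseline.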

Read-out in experiment [12]: Transforming growth factor beta 1 (TGFb1), TGFB1 (gene 7040)
Put plainly: BSK_KF3CT_TGFb1: BioMAP Diversity Plus: KF3CT Assay for Transforming growth factor beta 1 (TGFb1) Biomarker Activity (AID 2283072). The note with it: primary human keratinocytes with fibroblasts; actives raise or lower the signal. An outline of the steps:
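Primary human skin cells (keratinocytes, foreskin fibroblasts) were co-cultured, exposed to test chemical and sampled at 24 h. TGF-b1 levels were measured by ELISA and fitted bidirectionally relative to DMSO.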

Read-out in experiment [13]: Matrix Metallopeptidase 9 (MMP9), MMP9 (gene 4318)
Put plainly: BSK_KF3CT_MMP9: BioMAP Diversity Plus: KF3CT Assay for Matrix Metallopeptidase 9 (MMP9) Biomarker Activity (AID 2283074).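 For AC50: MMP9 protein level quantified by ELISA in the co-culture.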 The note with it: primary human keratinocytes with fibroblasts; actives raise or lower the signal. A digest of the protocol: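 Human keratinocyte/foreskin fibroblast co-culture; compound added; 24 h; MMP-9 by ELISA; bidirectional fit vs DMSO baseline.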

Read-out in experiment [14]: urokinase plasminogen activator (uPA), PLAU (gene 5328)
Put plainly: BSK_KF3CT_uPA: BioMAP Diversity Plus: KF3CT Assay for urokinase plasminogen activator (uPA) Biomarker Activity (AID 2283075). The note with it: primary human keratinocytes with fibroblasts; actives raise or lower the signal. An outline of the steps:
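ELISA readout of uPA, analyzed for signal gain or loss relative to DMSO, from a human primary keratinocyte–foreskin fibroblast co-culture measured 24 h after chemical treatment.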

Read-out in experiment [15]: CD40, CD40 (gene 958)
In words: BSK_LPS_CD40: BioMAP Diversity Plus: LPS Assay for CD40 Biomarker Activity (AID 2283076). To be noted: primary human HUVEC with PBMC; actives raise or lower the signal. A digest of the protocol:
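Primary human umbilical vein endothelial cells co-cultured with peripheral blood mononuclear cells, LPS-stimulated, were dosed with chemical and read 24 h later. CD40 levels were measured by ELISA and fitted bidirectionally against DMSO as negative control and baseline.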

Read-out in experiment [16]: E-selectin (Homo sapiens) (UniProt P16581)
In words: BSK_LPS_Eselectin: BioMAP Diversity Plus: LPS Assay for Eselectin Biomarker Activity (AID 2283077). The note with it: primary human HUVEC with PBMC; actives raise or lower the signal. An outline of the steps: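 Human umbilical vein endothelial cells co-cultured with peripheral blood mononuclear cells under LPS stimulation; E-selectin measured by ELISA 24 h after chemical dosing. Activity fitted bidirectionally against DMSO as negative control and baseline.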

Read-out in experiment [17]: Interleukin-8 (IL8), CXCL8 (gene 3576)
In words: BSK_LPS_IL8: BioMAP Diversity Plus: LPS Assay for Interleukin-8 (IL8) Biomarker Activity (AID 2283078). To be noted: primary human HUVEC with PBMC; actives raise or lower the signal. An outline of the steps: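 Human umbilical vein endothelial cells co-cultured with PBMC were stimulated with LPS; IL-8 levels were measured by ELISA 24 h after chemical dosing. Activity was fitted bidirectionally against DMSO as negative control and baseline.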

Experiment [18] is described as follows: BSK_LPS_SRB: Viability Assessment in the BioMAP Diversity Plus: LPS Assay (AID 2283079).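 Note: total protein by sulforhodamine B absorbance as a cytotoxicity measure; measured one day after compound addition; fitted in both directions against DMSO so loss or gain of signal counts.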 The note with it: primary human HUVEC with PBMC. An outline of the steps:
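Human umbilical vein endothelial cells co-cultured with PBMC (LPS system) were dosed for 24 h. Total protein was stained with 0.1% sulforhodamine B after 10% TCA fixation, read at 560 nm, and fitted bidirectionally against DMSO baseline.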

Read-out in experiment [19]: Interleukin-1 alpha (IL1a), IL1A (gene 3552)
Put plainly: BSK_LPS_IL1a: BioMAP Diversity Plus: LPS Assay for Interleukin-1 alpha (IL1a) Biomarker Activity (AID 2283080). The note with it: primary human HUVEC with PBMC; actives raise or lower the signal. An outline of the steps:
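Human umbilical vein endothelial cells co-cultured with peripheral blood mononuclear cells were LPS-stimulated and exposed to test chemicals for 24 h. IL-1 alpha was quantified by ELISA, with bidirectional curve fitting against DMSO as the negative control and baseline.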

Read-out in experiment [20]: C-C motif chemokine 2 (Homo sapiens) (UniProt P13500)
In words: BSK_KF3CT_MCP1: BioMAP Diversity Plus: KF3CT Assay for Monocyte Chemoattractant Protein 1 (MCP1/CCL2) Biomarker Activity (AID 2283073). The note with it: primary human keratinocytes with fibroblasts; actives raise or lower the signal. A digest of the protocol:
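Human keratinocyte plus foreskin fibroblast primary co-culture exposed to chemical for 24 h. MCP-1 levels measured by ELISA. Bidirectional curve fitting relative to DMSO negative control as baseline.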

Several values for one entry are separate records, joined by “and”; a condition that tells them apart may be missing. Equal values may be shown once. More than one record can exist for a structure, and the calls need not agree. Activity calls are given as the source filed them. Rule for the calls: active = hit-call score of the fitted dose curve at least 0.9, where 1 is the maximum; inactive = score below 0.9.

Chain of E-selectin (Homo sapiens) (P16581 whole entry, looked up): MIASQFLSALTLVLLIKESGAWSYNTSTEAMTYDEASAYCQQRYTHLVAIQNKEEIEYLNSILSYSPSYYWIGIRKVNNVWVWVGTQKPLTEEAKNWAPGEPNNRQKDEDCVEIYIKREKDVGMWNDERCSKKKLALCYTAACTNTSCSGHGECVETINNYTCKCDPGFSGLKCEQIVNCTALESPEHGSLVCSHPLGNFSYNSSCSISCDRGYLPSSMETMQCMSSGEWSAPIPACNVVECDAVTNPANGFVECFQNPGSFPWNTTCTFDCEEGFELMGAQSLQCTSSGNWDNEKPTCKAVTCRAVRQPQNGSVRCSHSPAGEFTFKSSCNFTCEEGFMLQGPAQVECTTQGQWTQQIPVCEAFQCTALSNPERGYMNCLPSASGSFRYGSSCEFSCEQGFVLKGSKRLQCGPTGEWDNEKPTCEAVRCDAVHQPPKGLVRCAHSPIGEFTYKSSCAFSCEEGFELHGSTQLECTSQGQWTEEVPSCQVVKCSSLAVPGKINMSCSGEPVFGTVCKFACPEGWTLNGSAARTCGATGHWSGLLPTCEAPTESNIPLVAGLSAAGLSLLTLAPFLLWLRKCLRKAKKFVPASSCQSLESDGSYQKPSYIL

In the case of `Clc1ccc(C(Cl)(Cl)Cl)cc1`, the outcome in [1], in [2], in experiment [3], in [4], in [5] and in experiment [6] was inactive. Also, the outcome in experiment [7], in experiment [8], in experiment [9], in [10], in experiment [11] and in [12] was inactive. For the same compound, the outcome in experiment [13], in experiment [14], in [15], in experiment [16], in [17] and in [18] was inactive. Also, in experiment [19], the outcome was inactive.
One may read the AC50 as the concentration giving half of the maximal activity seen. For `ClC(Cl)=C(c1ccc(Cl)cc1)c1ccc(Cl)cc1`, the AC50 is 18.2 µM (active) in experiment [1]; 30 µM (active) in experiment [2]; 27.8 µM (active) in experiment [3]; 31.6 µM (active) in experiment [4]; 14.1 µM (active) in experiment [5]; 16.6 µM (active) in experiment [6]. For the same compound, the AC50 is 20 µM (active) in experiment [7]; 30.2 µM (active) in experiment [8]; 27.9 µM (active) in experiment [9]; 27.9 µM (active) in [10]; 27 µM (active) in [11]; 32.6 µM (active) in [12]. Also, the AC50 in experiment [13] is 20 µM (active); in experiment [14], 38.7 µM (active); in experiment [15] it was 29.8 µM (active); in experiment [16], 30.6 µM (active); in [17] it was 32.1 µM (active); in [19], 26.6 µM (active).
Regarding `Cc1cc2c3c(c1)C(c1ccccc1)=N[C@@H](NC(=O)c1ccncc1)C(=O)N3CC2`, the result in experiment [1], in [2], in experiment [3], in experiment [5], in experiment [7] and in experiment [8] was inactive. Further, the result in [9], in experiment [10], in experiment [11], in experiment [12], in experiment [20] and in experiment [13] was inactive. In addition, the outcome in experiment [14], in [16], in experiment [17] and in experiment [18] was inactive. For the same compound, the AC50 in [4] was 14 µM (active); in experiment [6], 5.53 µM (active); in experiment [15], 3.97 µM (active); in experiment [19] it was 3.97 µM (active).
For the compound `O=C(O)C(F)(F)C(F)(F)C(F)(F)C(F)(F)C(F)(F)C(F)(F)C(F)(F)C(F)(F)F`, the result in experiment [1], in experiment [2], in experiment [3], in [4], in [6] and in experiment [7] was inactive. Moreover, the result in experiment [9], in experiment [10], in [11], in experiment [12], in experiment [14] and in [15] was inactive. The outcome in experiment [16], in experiment [17], in experiment [18] and in experiment [19] was inactive. Also, the AC50 in experiment [3] was 19 µM (active); in experiment [8] it was 30.2 µM (active) and 54.7 µM (active) and 47.3 µM (active); in [10], 7.86 µM (active) and 30 µM (active); in experiment [13], 33.2 µM (active) and 35.9 µM (active) and 30 µM (active); in experiment [15], 48.3 µM (active) and 45.1 µM (active); in [17], 7.33 µM (active) and 50.3 µM (active). In addition, the AC50 is 53.5 µM (active) and 55 µM (active) in experiment [18]; 44.1 µM (active) in experiment [19].
On to `ClC1=C(Cl)[C@]2(Cl)[C@@H]3[C@H]4C[C@H]([C@@H]5O[C@H]45)[C@@H]3[C@@]1(Cl)C2(Cl)Cl`, for which the result in experiment [1], in experiment [2], in [3], in experiment [4], in [5] and in [7] was inactive. Besides, the outcome in [8], in experiment [9], in experiment [10], in experiment [11], in [12] and in experiment [13] was inactive. For the same compound, the result in experiment [14], in experiment [15], in experiment [16], in experiment [17] and in experiment [19] was inactive. For the same compound, the AC50 in experiment [18] is 7.24 µM (active).

For the origin of these results see PubChem BioAssay (EPA / NIEHS).
